Test systems include PDGFRB; PDPK1; PFTAIRE2; PHKG1; PHKG2; PIK3C2B; PIK3C2G; PIK3CA; PIK3CB.
Conditions in all cases: concentration: 1 μM, replicates: in singlicate; n = 1
Another assay concerns T1, PFTK1.
T1 construct: gene CDK14
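Note: KINOMEscan kinase panel screen.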

For the compound `CC(C)N1CCC(n2cnc(-c3ccc(F)cc3)c2-c2ccnc(N)n2)CC1` [SB-223132], the “%Inh” value in the assay with PDGFRB came out at 0%; with PDPK1, 5%; with PFTAIRE2, 0%; in the assay with PFTK1, 2%; with PHKG1 it was 28%; in the assay on PHKG2, 0%. Further, the “%Inh” value in the assay with PIK3C2B, in the assay with PIK3C2G, in the assay on PIK3CA and in the assay on PIK3CB was 0% in each case.
For `O=C(NCCCN1CCCC1=O)c1cnc(NCc2cc(Cl)ccc2Cl)nc1NC1CCNCC1`, the “%Inh” value in the assay with PDGFRB worked out at 0%; in the assay on PDPK1, 7%; with PFTAIRE2 it was 0%; with PFTK1, 7%; in the assay with PHKG1, 0%; in the assay on PHKG2, 1%. In addition, the “%Inh” value in the assay with PIK3C2B, in the assay on PIK3C2G, with PIK3CA and with PIK3CB was 0% each time.
With `CSc1ccc(NC2=C(c3ccccc3Cl)C(=O)NC2=O)cc1` [SB-342411], the “%Inh” value is listed as 31% in the assay on PDGFRB; 80% in the assay with PDPK1; 20% in the assay on PFTAIRE2; 25% with PFTK1; 0% in the assay with PHKG1; 25% with PHKG2. Besides, the “%Inh” value in the assay with PIK3C2B came out at 0%; in the assay on PIK3C2G it was 17%; with PIK3CA, 0%; in the assay on PIK3CB, 3%.
Consider `Fc1cccc(COc2ccc(Nc3ncnc4sc(-c5ccc[nH]5)cc34)cc2Cl)c1` [GW707818], for which the “%Inh” value in the assay with PDGFRB came to 19%; with PDPK1, 5%; with PFTAIRE2, 22%; in the assay with PFTK1 it was 23%; with PHKG1, 0%; with PHKG2, 12%. The “%Inh” value in the assay on PIK3C2B is on record as 0%; in the assay on PIK3C2G, 7%; in the assay on PIK3CA, 0%; in the assay with PIK3CB, 1%.
As for `OCCOCCn1ccc2ncnc(Nc3ccc(Oc4cccc(Cl)c4)c(Cl)c3)c21`, the “%Inh” value in the assay with PDGFRB is recorded as 0%; with PDPK1, 13%; in the assay with PFTAIRE2, 0%; in the assay on PFTK1, 10%; with PHKG1 it was 0%; with PHKG2, 26%. The “%Inh” value with PIK3C2B, in the assay on PIK3C2G, in the assay on PIK3CA and in the assay with PIK3CB was 0% in each case.
In the case of `CNc1nccc(-c2c(-c3ccc(F)cc3)ncn2C2CCN(C)CC2)n1` [SB-222903], the “%Inh” value was determined as 17% in the assay with PDGFRB; 0% in the assay with PDPK1; 0% in the assay on PFTAIRE2; 0% in the assay on PFTK1; 0% in the assay with PHKG1; 0% in the assay on PHKG2. The “%Inh” value with PIK3C2B, in the assay with PIK3C2G, in the assay with PIK3CA and with PIK3CB was 0% throughout.
As for `O=c1cc(N2CCOCC2)nc2n(Cc3cccc(Cl)c3)ccn12` [GSK2296823], the “%Inh” value turned out to be 15% in the assay on PDGFRB; 0% in the assay on PDPK1; 14% in the assay with PFTAIRE2; 18% in the assay on PFTK1; 0% in the assay on PHKG1; 0% in the assay on PHKG2. For the same compound, the “%Inh” value with PIK3C2B amounted to 6%; with PIK3C2G, 0%; with PIK3CA, 0%; in the assay on PIK3CB it was 98.5%.
On to `CC(=O)Nc1n[nH]c2ncc(-c3ccccc3)cc12` [SB-548492], for which the “%Inh” value in the assay on PDGFRB came to 90%; in the assay with PDPK1 it was 0%; with PFTAIRE2, 14%; in the assay with PFTK1, 12%; with PHKG1 it was 2%; in the assay on PHKG2, 0%. In addition, the “%Inh” value in the assay with PIK3C2B was determined as 3%; in the assay on PIK3C2G, 23%; in the assay on PIK3CA, 0%; in the assay with PIK3CB it was 0%.
On to `Cl.c1ccc(Cn2ncc3cc(Nc4ncnc5ccccc45)ccc32)cc1` [GW273749], for which the “%Inh” value in the assay with PDGFRB is recorded as 0%; in the assay on PDPK1, 0%; in the assay with PFTAIRE2, 20%; in the assay with PFTK1, 14%; in the assay with PHKG1, 0%; in the assay on PHKG2, 0%. Also, the “%Inh” value in the assay with PIK3C2B is 16%; in the assay on PIK3C2G, 0%; in the assay with PIK3CA, 0%; with PIK3CB it was 7%.

(Values after paper PMC5540273 (PLoS ONE, 2017).)
